{
  "source": "PubChem BioAssay (EPA / NIEHS)",
  "note": "Active and inactive are the calls of the source. The calls were made as follows: active = hit-call score of the fitted dose curve at least 0.9, where 1 is the maximum; inconclusive = response in the unintended direction; inactive = score below 0.9.",
  "data": [
    {"target": "Estrogen receptor (Homo sapiens) (UniProt P03372)", "sequence (P03372 whole entry, looked up)": "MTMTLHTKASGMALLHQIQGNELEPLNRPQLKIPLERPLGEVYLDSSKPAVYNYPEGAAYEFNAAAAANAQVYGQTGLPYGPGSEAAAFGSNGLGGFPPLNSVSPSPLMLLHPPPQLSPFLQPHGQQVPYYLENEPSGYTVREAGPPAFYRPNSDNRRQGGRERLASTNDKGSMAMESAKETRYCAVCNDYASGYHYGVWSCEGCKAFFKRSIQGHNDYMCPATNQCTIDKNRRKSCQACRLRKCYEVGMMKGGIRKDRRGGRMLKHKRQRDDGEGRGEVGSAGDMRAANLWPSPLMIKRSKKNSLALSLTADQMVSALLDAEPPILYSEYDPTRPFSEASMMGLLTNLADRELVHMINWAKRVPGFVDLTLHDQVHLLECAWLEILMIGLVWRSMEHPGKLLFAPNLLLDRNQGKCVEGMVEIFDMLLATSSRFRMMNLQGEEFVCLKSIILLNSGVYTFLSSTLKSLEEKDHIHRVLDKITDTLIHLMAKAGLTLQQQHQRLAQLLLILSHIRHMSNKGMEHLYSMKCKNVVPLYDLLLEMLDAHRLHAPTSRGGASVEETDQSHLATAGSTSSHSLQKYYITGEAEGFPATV", "test": "OT_ER_ERaERa_1440: Odyssey Thera (OT) 24-hour HEK293T Protein-Complementation Assay for Estrogen Receptor-alpha/-alpha Homodimer (AID 2283349);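 also: hits raise fluorescence above DMSO for agonists and antagonists alike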", "procedure": "OT_ER_ERaERa_1440 is a cell-based assay that uses HEK293T, a human kidney cell line, with measurements taken at 24 hours after chemical dosing in a 384-well plate.OT_ER_ERaERa_1440 is one of one assay component(s) measured or calculated from the OT_ER_ERaERa_1440 assay. It is designed to make measurements of protein fragment complementation, a form of binding reporter, as detected with fluorescence intensity signals by Protein-fragment Complementation technology.Data from the assay component OT_ER_ERaERa_1440 was analyzed into 1 assay endpoint. This assay endpoint, OT_ER_ERaERa_1440, was analyzed in the positive analysis fitting direction relative to DMSO as the negative control and baseline of activity. Using a type of binding reporter, measures of receptor for gain-of-signal activity can be used to understand the binding at the pathway-level as they relate to the gene ESR1. Furthermore, this assay endpoint can be referred to as a primary readout, because the performed assay has only produced 1 assay endpoint. To generalize the intended target to other relatable targets, this assay endpoint is annotated to the nuclear receptor intended target family, where the subfamily is steroidal.\nProtein-fragment complementation assay, or PCA, is a method for the identification and quantification of protein-protein interactions. In the PCA, the proteins of interest (\"bait\" and \"prey\") are each covalently linked to fragments of a third protein (e.g. DHFR, which acts as a \"reporter\"). Interaction between the bait and the prey proteins brings the fragments of the reporter protein in close proximity to allow them to form a functional reporter protein whose activity can be measured. The OT ER alpha / ER alpha assay is a homodimer PCA of the ligand binding domain (amino acids 310-547) of human ER alpha stably expressed in HEK293T cells. […] Fluorescent signal in the basal state of the assay is very low and is primarily punctuate and cytoplasmic. Modulation of this assay is quantified as an increase in mean fluorescence intensity in the nucleus (for agonists) or in the nucleus and cytoplasm (antagonists) relative to vehicle controls, and can be quantified on a high content imaging device or a laser scanning cytometer. The latter instrument is favored for this assay because of the rapid mode of data acquisition, the ability to acquire data from the entire cell population in a well (as opposed to a fraction of the well on the high content devices) and the larger dynamic range typically achieved with this instrument. To assess sensitivity of the ER alpha/ER alpha LBD assay to ligand, cells were treated with the ER agonist 17 beta-estradiol (E2) in 10-point concentration- response format for 24 hours and monitored response on a laser scanning plate cytometer (Acumen eX3; TTP Lab Tech).", "values": [
      {"smiles": "O=[N+]([O-])c1ccc(Cl)c(Cl)c1", "outcome": "inactive"},
      {"smiles": "O=NN1CCCC1", "AC50": "12.1 µM (active)"},
      {"smiles": "CCOP(=S)(OCC)SCSCC", "outcome": "inactive"},
      {"smiles": "O=C(CBr)OCc1ccccc1", "outcome": "inactive"},
      {"smiles": "CCOS(=O)(=O)OCC", "outcome": "inactive"},
      {"smiles": "O=S1(=O)OCC2C(CO1)C1(Cl)C(Cl)=C(Cl)C2(Cl)C1(Cl)Cl", "note": "(stereo not given)", "outcome": "inactive"},
      {"smiles": "O=S(=O)(c1ccc(O)cc1)c1ccc(O)cc1", "AC50": "46.8 µM (active)"},
      {"smiles": "CCCN(CCC)c1c([N+](=O)[O-])cc(C(C)C)cc1[N+](=O)[O-]", "AC50": "56.6 µM (active)"},
      {"smiles": "CCCCc1ccccc1", "outcome": "inactive"},
      {"smiles": "O=c1ssc(Cl)c1Cl", "outcome": "inactive"},
      {"smiles": "c1ccc(OP(Oc2ccccc2)Oc2ccccc2)cc1", "outcome": "inactive"},
      {"smiles": "Cc1ccc(O)cc1C", "outcome": "inactive"},
      {"smiles": "[N-]=[N+]=[N-]", "outcome": "inactive"},
      {"smiles": "CCOC(=O)c1ccccc1C(=O)OCC", "outcome": "inactive"},
      {"smiles": "O=[N+]([O-])c1ccccc1", "outcome": "inactive"},
      {"smiles": "Nc1cc2c3c(c1)C(c1ccccc1)=N[C@@H](NC(=O)c1cccnc1)C(=O)N3CC2", "outcome": "inactive"},
      {"smiles": "ClC(Cl)c1ccccc1", "outcome": "inactive"},
      {"smiles": "ClC(Cl)(Cl)c1ccccc1", "outcome": "inactive"},
      {"smiles": "CCC1(c2ccccc2)C(=O)N=C(O)NC1=O", "note": "(stereo not given)", "outcome": "inactive"},
      {"smiles": "CCOP(=S)(Oc1ccc([N+](=O)[O-])cc1)c1ccccc1", "note": "(stereo not given)", "outcome": "inactive"},
      {"smiles": "CCC(C)(C)c1ccc(O)cc1", "AC50": "14.9 µM (active)"},
      {"smiles": "Cc1ccc([N+](=O)[O-])cc1C", "outcome": "inactive"},
      {"smiles": "CC1(C)CN=C(NN=C(/C=C/c2ccc(C(F)(F)F)cc2)/C=C/c2ccc(C(F)(F)F)cc2)NC1", "outcome": "inactive"},
      {"smiles": "CCCCc1ccc(O)cc1", "AC50": "41.4 µM (active)"},
      {"smiles": "CCCCN(CCCC)SN(C)C(=O)Oc1cccc2c1OC(C)(C)C2", "outcome": "inactive"},
      {"smiles": "CC(C)(C)N(NC(=O)c1ccc(Cl)cc1)C(=O)c1ccccc1", "outcome": "inactive"},
      {"smiles": "c1nc[nH]n1", "outcome": "inactive"},
      {"smiles": "Nc1ccc2ccccc2c1", "outcome": "inactive"},
      {"smiles": "O=C(O)C(Cl)Cl", "outcome": "inactive"},
      {"smiles": "c1cc2c3c(cccc3c1)CC2", "outcome": "inactive"},
      {"smiles": "O=P1(N(CCCl)CCCl)NCCCO1", "note": "(stereo not given)", "outcome": "inactive"},
      {"smiles": "CSC(C)(C)C=NO", "outcome": "inactive"},
      {"smiles": "CCCCC(CC)COC(=O)c1c(Br)c(Br)c(Br)c(Br)c1C(=O)OCC(CC)CCCC", "note": "(stereo not given)", "outcome": "inactive"},
      {"smiles": "CCN(CC)c1ccccc1", "outcome": "inactive"},
      {"smiles": "O=P(OCC(Br)CBr)(OCC(Br)CBr)OCC(Br)CBr", "note": "(stereo not given)", "outcome": "inactive"},
      {"smiles": "Cc1ccc(N)cc1N", "outcome": "inactive"},
      {"smiles": "c1ccc2c(c1)sc1ccccc12", "outcome": "inactive"},
      {"smiles": "O=P(Oc1ccccc1)(Oc1ccccc1)Oc1ccccc1", "AC50": "12.4 µM (active)"},
      {"smiles": "Cc1cccc(N)c1", "outcome": "inactive"},
      {"smiles": "CCOC(=O)c1ccccc1N", "outcome": "inactive"}
    ]}
  ]
}
